Records with an inconclusive call do not appear. The source made the active and inactive calls. Rule for the calls, unless noted: active = hit-call score of the fitted dose curve at least 0.9, where 1 is the maximum; inconclusive = response in the unintended direction; inactive = score below 0.9.

In assay [1] the target is Nuclear receptor subfamily 1 group I member 3 (Homo sapiens) (UniProt Q14994). Kind of assay: ATG_CAR_TRANS: Attagene TRANS-FACTORIAL HepG2 Assay for human Constitutive Androstane Receptor (CAR) (AID 2282969).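 Note: activators raise reporter mRNA above DMSO so AC50 marks induction.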 The following applies: HepG2 Attagene TRANS-FACTORIAL CAR reporter. A digest of the protocol: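 HepG2 cells transiently transfected with GAL4-UAS reporter units; TRANS format reads activity of exogenous chimeric NR-Gal4 protein. After 24 h dosing, reporter mRNA quantified by RT-PCR, 6-FAM labelling and capillary electrophoresis; gain of signal fitted against DMSO.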

Assay [2] concerns the target Glucocorticoid receptor (Homo sapiens) (UniProt P04150). Kind of assay: ATG_GR_TRANS: Attagene TRANS-FACTORIAL HepG2 Assay for human Glucocorticoid Receptor (GR) (AID 2282978).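 Note: activators score as hits since higher reporter transcript over DMSO is fitted.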 The following applies: HepG2 Attagene TRANS GR reporter, mRNA transcription. A digest of the protocol:
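Reporter transcript levels, detected by fluorescence after RT-PCR and capillary electrophoresis, served as the endpoint. HepG2 cells bearing transfected GAL4-UAS reporters responsive to NR-GAL4 chimeras were incubated with compound 24 h; DMSO defined baseline.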

A short description of assay [3]: BSK_4H_Eotaxin3: BioMAP Diversity Plus: 4H Assay for Eotaxin 3 Biomarker Activity (AID 2283000; active = hit-call score of the fitted dose curve at least 0.9, where 1 is the maximum; inactive = score below 0.9;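 for outcome: CCL26 protein level quantified by ELISA in parallel with SRB cytotoxicity check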). The following applies: primary human endothelial cells (HUVEC); actives raise or lower the signal. A digest of the protocol: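 Endothelial primary cells (human umbilical vein) exposed to compound for 24 h. ELISA detection of Eotaxin-3.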
In assay [4] the target is human Peroxisome Proliferator-activated Receptor delta (PPARd), PPARD (gene 5467) (UniProt Q03181). Kind of assay: ATG_PPARd_TRANS: Attagene TRANS-FACTORIAL HepG2 Assay for human Peroxisome Proliferator-activated Receptor delta (PPARd) (AID 2283002). A digest of the protocol: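 Fluorescence from capillary electrophoresis of labelled RT-PCR reporter fragments gives the signal; DMSO sets baseline. Cells: HepG2 transiently carrying GAL4-UAS reporter units plus chimeric nuclear receptor-Gal4 proteins, exposed to chemicals for 24 h.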

Read-out in assay [5]: Intercellular Adhesion Molecule 1 (ICAM1), ICAM1 (gene 3383)
In words: BSK_3C_ICAM1: BioMAP Diversity Plus: 3C Assay for Intercellular Adhesion Molecule 1 (ICAM1) Biomarker Activity (AID 2283003; active = hit-call score of the fitted dose curve at least 0.9, where 1 is the maximum; inactive = score below 0.9). The conditions noted are these: primary human endothelial cells (HUVEC); actives raise or lower the signal. In a few lines: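 ICAM-1 levels measured by ELISA after HUVEC cultures in the 3C system had been dosed for 24 h. Gain or loss of signal relative to DMSO was fitted in both directions.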

Assay [6] concerns the target Nuclear receptor subfamily 1 group I member 2 (Homo sapiens) (UniProt O75469). In words: ATG_PXR_TRANS: Attagene TRANS-FACTORIAL HepG2 Assay for human Pregnane X Receptor (PXR) (AID 2283008). A digest of the protocol:
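Measures mRNA induction of a GAL4-UAS-driven reporter in human HepG2 cells transiently expressing PXR fused to Gal4, following 24 h treatment. DMSO served as negative control and baseline.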

The target of assay [7] is Retinoic acid receptor RXR-alpha (Homo sapiens) (UniProt P19793). In words: ATG_RXRa_TRANS: Attagene TRANS-FACTORIAL HepG2 Assay for human Retinoid X Receptor alpha (RXRa) (AID 2283012). A digest of the protocol: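 Transient transfection of human HepG2 with multiple GAL4-UAS reporter constructs; 24 h compound exposure; total RNA isolated, reverse-transcribed, PCR-amplified, 6-FAM labelled, HpaI-cut, resolved by capillary electrophoresis. Positive-direction fit versus DMSO.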

Read-out in assay [8]: Monokine induced gamma interferon (MIG), CXCL9 (gene 4283)
Kind of assay: BSK_3C_MIG: BioMAP Diversity Plus: 3C Assay for Monokine induced gamma interferon (MIG) Biomarker Activity (AID 2283021; active = hit-call score of the fitted dose curve at least 0.9, where 1 is the maximum; inactive = score below 0.9). The following applies: primary human endothelial cells (HUVEC); actives raise or lower the signal. In a few lines: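 Read-out is ELISA detection of MIG on human umbilical vein endothelial cells, taken 24 h after dosing. Gain or loss of signal was scored relative to DMSO controls using bidirectional curve fitting.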

Read-out in assay [9]: Urokinase-type plasminogen activator receptor (uPAR), PLAUR (gene 5329)
Kind of assay: BSK_4H_uPAR: BioMAP Diversity Plus: 4H Assay for Urokinase-type plasminogen activator receptor (uPAR) Biomarker Activity (AID 2283030; active = hit-call score of the fitted dose curve at least 0.9, where 1 is the maximum; inactive = score below 0.9). The conditions noted are these: primary human endothelial cells (HUVEC); actives raise or lower the signal. In a few lines:
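Chemicals are dosed onto human vascular endothelial primary cells (umbilical vein). After 24 h, uPAR is read by ELISA. Gain or loss of signal is fitted relative to DMSO.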

Read-out in assay [10]: Monokine induced gamma interferon (MIG), CXCL9 (gene 4283)
Kind of assay: BSK_BE3C_MIG: BioMAP Diversity Plus: BE3C Assay for Monokine induced gamma interferon (MIG) Biomarker Activity (AID 2283035; active = hit-call score of the fitted dose curve at least 0.9, where 1 is the maximum; inactive = score below 0.9;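 note: MIG protein measured by ELISA in BE3C cultures after 24 h of dosing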). The conditions noted are these: primary human bronchial epithelial cells; actives raise or lower the signal. In a few lines:
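Primary human bronchial epithelial cells treated for 24 h; MIG levels measured by ELISA, fitted bidirectionally versus DMSO. Parallel SRB total-protein staining assessed cytotoxicity.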

Read-out in assay [11]: urokinase plasminogen activator (uPA), PLAU (gene 5328)
Kind of assay: BSK_BE3C_uPA: BioMAP Diversity Plus: BE3C Assay for urokinase plasminogen activator (uPA) Biomarker Activity (AID 2283038; active = hit-call score of the fitted dose curve at least 0.9, where 1 is the maximum; inactive = score below 0.9;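 note: uPA protein level quantified by ELISA in cell cultures; uPA read one day after compound addition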). The conditions noted are these: primary human bronchial epithelial cells; actives raise or lower the signal. In a few lines: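 Measured by ELISA: uPA from human primary bronchial epithelial cells 24 h after chemical treatment. Values derive from bidirectional curve fitting with DMSO serving as negative control. Total protein by SRB staining in parallel wells flagged overt cytotoxicity.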

The nature of assay [12]: ATG_XTT_Cytotoxicity: Cytotoxicity Assessment in the Attagene TRANS-FACTORIAL HepG2 Assay (AID 2283584). In a few lines:
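Transfect HepG2 with GAL4-UAS reporter units, dose compound, incubate 24 h, then measure viable cell number by XTT. Fit concentration response against DMSO baseline.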

A short description of assay [13]: TOX21_p53_BLA_p3_viability: Viability Assessment in the Tox21 HCT-116 p53 Agonism Beta-lactamase Assay, Phase 3 (AID 2283593).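 Note: cells exposed to compound for 16 h before reading.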 In a few lines: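 HCT116 cells, 4000/well, dosed 5 h after plating by pin transfer (217-fold dilution from DMSO stock) and incubated 16 h at 37C, 5% CO2. Viability read as ATP luminescence with CellTiter-Glo after 30 min at room temperature.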

A short description of assay [14]: TOX21_p53_BLA_p4_viability: Viability Assessment in the Tox21 HCT-116 p53 Agonism Beta-lactamase Assay, Phase 4 (AID 2283597).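 Note: hits lower the luminescence signal meaning cytotoxicity.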 A digest of the protocol:
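Compound exposure of HCT116 cells lasts 16 h at 37C, 5% CO2, with DMSO stocks diluted 217-fold. Cellular ATP is then quantified by CellTiter-Glo luminescence after 30 min at room temperature.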

Assay [15] can be described thus: TOX21_p53_BLA_p5_viability: Viability Assessment in the Tox21 HCT-116 p53 Agonism Beta-lactamase Assay, Phase 5 (AID 2283600). In a few lines:
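Counter-readout for cytotoxicity: ATP-dependent luminescence from CellTiter-Glo, read in the beta-lactamase wells after 30 min at RT, following a 16 h compound exposure at 37C.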

Assay [16] is described as follows: ACEA_ER_AUC_viability: ACEA Biosciences xCELLigence Real-Time Cell Analysis on Estrogen Receptor Agonism for Viability (AID 2283782).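 Note: continuous compound exposure with impedance area under curve over 80 h; hit means loss of impedance signal meaning reduced cell growth or viability.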 In a few lines: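 T47D cells preconditioned in phenol red-free RPMI with charcoal-stripped FBS, then dosed with 8-point 1:4 series from 100 uM (up to 0.5% DMSO). Impedance monitored up to ~80 h; area-under-curve loss versus DMSO taken as viability.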

Assay [17] concerns the target human Vitamin D Receptor (VDR), VDR (gene 7421) (UniProt P11473). In words: ATG_VDR_TRANS: Attagene TRANS-FACTORIAL HepG2 Assay for human Vitamin D Receptor (VDR) (AID 2283022). A digest of the protocol: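 Fluorescence of labelled reporter cDNA fragments, resolved by capillary electrophoresis, gives mRNA induction after 24 h treatment of HepG2 cells carrying transfected Gal4-fusion reporter units. Activity is fitted in the positive direction with DMSO as baseline.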

Assay [18] in a line: ATG_ERE_CIS: Attagene CIS-FACTORIAL HepG2 Assay for Estrogen Response Element (ERE) (AID 2282940; active = hit-call score of the fitted dose curve at least 0.9, where 1 is the maximum; inactive = score below 0.9). The conditions noted are these: HepG2 ERE cis-reporter, Attagene RNA transcript; actives raise or lower the signal. A digest of the protocol:
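HepG2 cells transiently transfected with multiplexed cis-element reporter units, measuring endogenous transcription factor activity; ERE reporter mRNA quantified after 24 h exposure by RT-PCR, fluorescent labelling, HpaI digestion and capillary electrophoresis. Bidirectional change versus DMSO.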

Assay [19] deals with Bile acid receptor (Homo sapiens) (UniProt Q96RI1). In words: ATG_IR1_CIS: Attagene CIS-FACTORIAL HepG2 Assay for human Nuclear Receptor Subfamily 1 Group H Member 4 (NR1H4), IR1 submotif (AID 2282946; active = hit-call score of the fitted dose curve at least 0.9, where 1 is the maximum; inactive = score below 0.9). The conditions noted are these: IR1 reporter transcription, actives raise or lower the signal. A digest of the protocol: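 HepG2 cells transiently transfected with multiple cis-promoter-driven reporter units to measure endogenous transcription factor activity; 24 h exposure. Reporter mRNA read by RT-PCR, FAM labelling, HpaI digestion and capillary electrophoresis. Bidirectional fit versus DMSO.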

Assay [20] addresses human RAR-related Orphan Receptor beta (RORb), RORB (gene 6096) (UniProt Q92753). Kind of assay: ATG_RORb_TRANS: Attagene TRANS-FACTORIAL HepG2 Assay for human RAR-related Orphan Receptor beta (RORb) (AID 2283010). A digest of the protocol: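 Readout is reporter-gene mRNA induction, detected as fluorescence after RT-PCR and capillary electrophoresis, fitted for gain of signal against DMSO controls. Transiently transfected HepG2 liver cells carrying GAL4-UAS reporter constructs were treated for 24 hours.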

Sequence of Nuclear receptor subfamily 1 group I member 3 (Homo sapiens) (Q14994 whole entry, looked up, the tested form may be a part): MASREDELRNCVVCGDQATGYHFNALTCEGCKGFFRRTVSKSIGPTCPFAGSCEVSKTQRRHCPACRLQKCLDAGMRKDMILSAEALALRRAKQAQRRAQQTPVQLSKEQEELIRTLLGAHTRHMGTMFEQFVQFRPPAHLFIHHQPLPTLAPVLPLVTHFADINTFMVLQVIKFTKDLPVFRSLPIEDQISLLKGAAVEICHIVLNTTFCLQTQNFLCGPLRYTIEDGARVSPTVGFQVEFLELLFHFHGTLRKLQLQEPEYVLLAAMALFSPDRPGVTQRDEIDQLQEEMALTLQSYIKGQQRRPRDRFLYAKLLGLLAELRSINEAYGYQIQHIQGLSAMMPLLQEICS
Sequence of Nuclear receptor subfamily 1 group I member 2 (Homo sapiens) (O75469 whole entry, looked up, the tested form may be a part): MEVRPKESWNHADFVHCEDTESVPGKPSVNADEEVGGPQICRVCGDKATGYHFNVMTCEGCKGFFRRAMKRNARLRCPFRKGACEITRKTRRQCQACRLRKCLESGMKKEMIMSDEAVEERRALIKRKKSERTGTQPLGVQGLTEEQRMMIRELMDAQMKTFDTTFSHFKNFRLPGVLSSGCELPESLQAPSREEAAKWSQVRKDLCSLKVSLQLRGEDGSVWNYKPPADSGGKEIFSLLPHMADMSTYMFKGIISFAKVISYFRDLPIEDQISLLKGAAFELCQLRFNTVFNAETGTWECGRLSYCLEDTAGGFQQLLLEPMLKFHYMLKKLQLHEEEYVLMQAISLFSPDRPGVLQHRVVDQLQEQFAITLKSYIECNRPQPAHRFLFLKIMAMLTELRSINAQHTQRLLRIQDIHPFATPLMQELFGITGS
Sequence of human Vitamin D Receptor (VDR), VDR (gene 7421) (P11473 whole entry, looked up, the tested form may be a part): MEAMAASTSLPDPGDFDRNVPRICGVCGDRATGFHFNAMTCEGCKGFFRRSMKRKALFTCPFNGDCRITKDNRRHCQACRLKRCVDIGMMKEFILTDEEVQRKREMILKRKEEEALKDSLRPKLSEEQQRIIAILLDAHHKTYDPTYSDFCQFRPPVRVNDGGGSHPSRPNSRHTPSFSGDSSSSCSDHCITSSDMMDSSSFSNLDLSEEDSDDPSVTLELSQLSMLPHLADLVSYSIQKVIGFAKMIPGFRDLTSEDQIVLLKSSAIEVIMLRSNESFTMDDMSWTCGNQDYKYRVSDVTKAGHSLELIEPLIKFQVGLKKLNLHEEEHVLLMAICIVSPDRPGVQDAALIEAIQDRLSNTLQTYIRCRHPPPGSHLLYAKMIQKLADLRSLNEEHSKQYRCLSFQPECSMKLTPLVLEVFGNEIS
Sequence of Retinoic acid receptor RXR-alpha (Homo sapiens) (P19793 whole entry, looked up, the tested form may be a part): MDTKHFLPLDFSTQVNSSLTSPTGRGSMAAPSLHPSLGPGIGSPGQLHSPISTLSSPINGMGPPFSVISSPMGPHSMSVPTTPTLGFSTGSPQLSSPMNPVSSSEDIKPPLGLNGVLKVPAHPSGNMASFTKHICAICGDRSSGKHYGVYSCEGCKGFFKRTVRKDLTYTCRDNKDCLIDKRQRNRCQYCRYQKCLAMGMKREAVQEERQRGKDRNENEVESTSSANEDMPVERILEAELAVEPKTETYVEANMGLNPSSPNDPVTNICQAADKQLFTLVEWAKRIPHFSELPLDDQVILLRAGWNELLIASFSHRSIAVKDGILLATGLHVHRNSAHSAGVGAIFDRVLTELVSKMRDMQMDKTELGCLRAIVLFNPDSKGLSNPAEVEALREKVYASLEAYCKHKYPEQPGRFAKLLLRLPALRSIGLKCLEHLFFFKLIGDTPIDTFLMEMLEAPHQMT
Sequence of human RAR-related Orphan Receptor beta (RORb), RORB (gene 6096) (Q92753 whole entry, looked up, the tested form may be a part): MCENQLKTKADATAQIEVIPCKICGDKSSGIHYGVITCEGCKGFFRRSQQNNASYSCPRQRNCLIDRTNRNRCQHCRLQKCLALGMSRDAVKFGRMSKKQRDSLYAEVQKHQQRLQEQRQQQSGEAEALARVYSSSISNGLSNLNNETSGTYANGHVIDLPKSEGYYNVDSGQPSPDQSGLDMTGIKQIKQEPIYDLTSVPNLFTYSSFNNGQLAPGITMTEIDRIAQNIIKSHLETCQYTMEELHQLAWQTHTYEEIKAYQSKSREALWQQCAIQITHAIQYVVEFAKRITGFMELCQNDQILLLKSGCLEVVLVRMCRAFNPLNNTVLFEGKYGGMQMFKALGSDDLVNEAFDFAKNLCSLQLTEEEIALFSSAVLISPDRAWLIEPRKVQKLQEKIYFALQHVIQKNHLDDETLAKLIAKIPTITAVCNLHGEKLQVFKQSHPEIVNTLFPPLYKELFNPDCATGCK
Sequence of Glucocorticoid receptor (Homo sapiens) (P04150 whole entry, looked up, the tested form may be a part): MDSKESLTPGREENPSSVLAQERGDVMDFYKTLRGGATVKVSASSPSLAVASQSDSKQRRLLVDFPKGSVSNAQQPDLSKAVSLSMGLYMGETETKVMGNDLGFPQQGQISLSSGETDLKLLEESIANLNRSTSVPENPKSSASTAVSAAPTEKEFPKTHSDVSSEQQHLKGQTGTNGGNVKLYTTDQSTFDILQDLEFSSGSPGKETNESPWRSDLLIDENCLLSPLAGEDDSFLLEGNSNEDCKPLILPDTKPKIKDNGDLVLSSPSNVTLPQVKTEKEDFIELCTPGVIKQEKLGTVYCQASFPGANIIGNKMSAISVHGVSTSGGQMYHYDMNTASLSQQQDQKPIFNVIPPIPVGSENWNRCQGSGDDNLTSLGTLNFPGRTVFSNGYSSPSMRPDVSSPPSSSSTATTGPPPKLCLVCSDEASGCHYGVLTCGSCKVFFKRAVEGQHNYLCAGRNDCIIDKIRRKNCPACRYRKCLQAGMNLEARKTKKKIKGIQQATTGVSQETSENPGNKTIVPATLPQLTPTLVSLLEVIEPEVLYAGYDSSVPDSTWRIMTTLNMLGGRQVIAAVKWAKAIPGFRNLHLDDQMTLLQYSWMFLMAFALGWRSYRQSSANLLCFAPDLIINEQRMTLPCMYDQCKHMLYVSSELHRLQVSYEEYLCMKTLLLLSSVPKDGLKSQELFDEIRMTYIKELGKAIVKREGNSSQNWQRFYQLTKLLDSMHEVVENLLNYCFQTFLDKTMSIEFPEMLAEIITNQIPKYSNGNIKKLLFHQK
Sequence of Bile acid receptor (Homo sapiens) (Q96RI1 whole entry, looked up): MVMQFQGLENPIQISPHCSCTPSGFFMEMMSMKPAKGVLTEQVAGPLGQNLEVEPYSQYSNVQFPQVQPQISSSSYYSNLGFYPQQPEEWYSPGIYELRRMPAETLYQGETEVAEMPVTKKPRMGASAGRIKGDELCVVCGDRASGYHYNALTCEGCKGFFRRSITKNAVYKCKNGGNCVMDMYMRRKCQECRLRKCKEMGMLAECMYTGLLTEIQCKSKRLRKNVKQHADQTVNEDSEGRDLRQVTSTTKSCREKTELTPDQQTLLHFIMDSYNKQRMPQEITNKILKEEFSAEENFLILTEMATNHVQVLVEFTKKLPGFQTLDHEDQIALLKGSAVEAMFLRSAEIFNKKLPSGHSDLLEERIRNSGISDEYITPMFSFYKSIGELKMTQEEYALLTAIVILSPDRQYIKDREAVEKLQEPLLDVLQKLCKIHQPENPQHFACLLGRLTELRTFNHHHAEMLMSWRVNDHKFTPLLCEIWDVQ
Sequence of human Peroxisome Proliferator-activated Receptor delta (PPARd), PPARD (gene 5467) (Q03181 whole entry, looked up, the tested form may be a part): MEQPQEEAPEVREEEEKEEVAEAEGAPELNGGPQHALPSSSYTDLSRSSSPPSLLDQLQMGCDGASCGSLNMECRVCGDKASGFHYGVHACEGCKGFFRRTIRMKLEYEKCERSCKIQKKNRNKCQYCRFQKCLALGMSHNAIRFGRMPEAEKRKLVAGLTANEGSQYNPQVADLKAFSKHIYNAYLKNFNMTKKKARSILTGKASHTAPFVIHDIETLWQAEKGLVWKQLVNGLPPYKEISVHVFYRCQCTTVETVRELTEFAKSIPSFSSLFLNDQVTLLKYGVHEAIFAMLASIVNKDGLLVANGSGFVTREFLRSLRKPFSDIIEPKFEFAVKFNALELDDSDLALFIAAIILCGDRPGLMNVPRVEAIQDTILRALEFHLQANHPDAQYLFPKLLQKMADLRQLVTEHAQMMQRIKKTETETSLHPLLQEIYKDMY

Consider `C=CCN(CC=C)C(=O)C(Cl)Cl`, for which the outcome in assay [1], in [2], in assay [3], in assay [4], in [5] and in assay [6] was inactive. The result in assay [7], in assay [8], in assay [9], in assay [10], in assay [11] and in [12] was inactive. Also, the call in [13], in assay [14], in [15] and in assay [16] was inactive.

Broadly, the AC50 is the concentration at which the activity in the assay is half-maximal. `CCc1cccc(C)c1N(C(=O)CCl)[C@@H](C)COC`: the compound was called inactive in assay [1], in assay [17], in assay [13], in assay [14] and in assay [15]. For the same compound, the concentration at half-maximal activity (AC50) in assay [6] was 0.18 µM (active).

`CCc1cc(C)cc(CC)c1-c1c(OC(=O)C(C)(C)C)n2n(c1=O)CCOCC2`: the compound was classed as inactive in assay [18], in assay [19], in assay [4], in assay [5], in assay [6] and in assay [20]. Moreover, the result in assay [8], in [9], in assay [10] and in assay [11] was inactive. Besides, the AC50 in assay [3] is 20 µM (active).

For `CC(C)C(=O)Cl`, the compound was classed as inactive in assay [19], in assay [4], in [7], in assay [17], in assay [12] and in assay [16].

In the case of `COC(=O)COc1ccc(Cl)cc1Cl`, the call in assay [6], in [20], in [7], in assay [13], in assay [14] and in [15] was inactive.

For `C[N+](C)=CCl`, the call in assay [18], in [2] and in assay [20] was inactive.

In the case of `CC1CCCC1.[C-]#[O+].[C-]#[O+].[C-]#[O+].[Mn]`, the compound was called inactive in assay [1], in [2], in assay [17], in [13], in assay [14] and in assay [15].

In the case of `ClCC(Cl)Cl`, the call in [18], in assay [1], in assay [17], in [12], in assay [13] and in assay [15] was inactive.

As to `Clc1ccc(-c2ccccc2)cc1`, the AC50 in assay [18] is 55.7 µM (active); in assay [3], 30.5 µM (active). In addition, the call in assay [19], in [1], in [2], in assay [4], in assay [5] and in [7] was inactive. The result in assay [8], in assay [17], in assay [9], in assay [10], in [11] and in [16] was inactive.

Consider `CC(C)c1ccc(O)cc1`, for which the result in [1], in assay [2], in assay [4], in assay [6], in assay [20] and in assay [17] was inactive. In addition, the result in [15] was inactive.

The values are drawn from PubChem BioAssay (EPA / NIEHS).
